The nature of assay [1]: NCI Yeast Anticancer Drug Screen. Data for the rad50 strain (AID 155).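 Note: 0% = growth of vehicle-only cultures of the same strain.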 The conditions noted are these: S. cerevisiae rad50 strain growth inhibition, hits give high values; at 50.0 µM unless noted. The essentials:
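Yeast carrying a defined DNA repair defect were exposed to test compounds, and growth was compared with vehicle-treated controls to give percent inhibition.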

A short description of assay [2]: NCI Yeast Anticancer Drug Screen. Data for the mec2-1 strain (AID 157). To be noted: S. cerevisiae mec2-1 strain, hits give high values; at 50.0 µM unless noted. The essentials:
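Compounds were applied to mec2-1 yeast cells. Their growth was then compared with that of vehicle-treated cultures to give growth inhibition.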

Assay [3] can be described thus: NCI Yeast Anticancer Drug Screen. Data for the sgs1 mgt1 strain (AID 161).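 Note: 0% = growth of cultures given vehicle only.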 To be noted: S. cerevisiae sgs1 mgt1 strain, hits give high values; at 50.0 µM unless noted. The essentials:
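Percent growth inhibition was derived by comparing compound-exposed mutant yeast with vehicle-exposed cultures. The strain carries alterations in DNA damage repair.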

Assay [4] can be described thus: NCI Yeast Anticancer Drug Screen. Data for the bub3 strain (AID 167). The conditions noted are these: S. cerevisiae bub3 mutant strain, hits give high values; at 50.0 µM unless noted. The essentials: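 Compounds were applied to a genetically altered yeast strain carrying a cell-cycle control defect. Growth inhibition was scored against vehicle-treated controls.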
Assay [5] is described as follows: NCI Yeast Anticancer Drug Screen. Data for the mlh1 rad18 strain (AID 175). The conditions noted are these: S. cerevisiae mlh1 rad18 strain growth inhibition, hits give high values; at 50.0 µM unless noted. The essentials: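 A repair-deficient yeast strain is exposed to test compound, and growth is scored relative to vehicle-treated controls.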
Assay [6] can be described thus: NCI Yeast Anticancer Drug Screen. Data for the cln2 rad14 strain (AID 165).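 Note: 0% = growth equal to vehicle treated cultures.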 The conditions noted are these: S. cerevisiae cln2 rad14 strain, hits give high values; at 50.0 µM unless noted. The essentials: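 Strain: cln2 rad14 yeast, altered in cell cycle control and DNA damage repair. Read-out: growth inhibition vs vehicle.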

SMILES strings stand for the structures. This is part of a sample that, as a whole, favours compounds with a hit. Of some 79,000 tested, about 15% had one in any assay. Values without a mark were called inactive. Calls of active or inactive are those of the source. Cut-off read from the data, not from the text of the source: active = growth inhibition above about 70%; inactive = the rest.

On to `CN(C)/C=N/NC(=O)/C(C#N)=C/N(C)C`, for which the growth inhibition in assay [1] is -26.1%; in assay [2], 2.3%; in assay [3], -8.15%; in assay [4], -45.1%; in assay [5], -42.9%.

`CN1N=C(c2ccncc2)OC1c1cccc(C(F)(F)F)c1` (stereo not given): the growth inhibition in assay [1] was -63.6%; in assay [2], -65.9%; in assay [3], -32.8%; in assay [4], 0.75%; in assay [5] it was -21.3%.

Consider `CCC(O)C(C)(C)[N+](=O)[O-]` (stereo not given), for which the growth inhibition in assay [1] was 3.35%; in assay [2], -3.25%; in assay [3], -2.6%; in assay [4] it was -0.8%; in assay [5] it was 0.35%.

Turning to `CCCCCC#CC[C@@H](O)[C@@H](O)COCc1ccccc1`, the growth inhibition in assay [1] was 17.4%; in assay [2], 8.6%; in assay [3], 32.2%; in assay [6], 29.2%; in assay [5] it was 9.9%.

Take `O=[N+]([O-])c1ccccc1N1CCCCC1`: the growth inhibition was 23.9% in assay [1]; 7.05% in assay [2]; 14.9% in assay [3]; -4.05% in assay [4]; 27.2% in assay [5].

With `CC(C)(C)C1CCC2c3c([nH]c4ccccc34)C3C(=O)N(c4cc(Br)cc(Br)c4)C(=O)C3C2C1` (stereo not given), the growth inhibition in assay [1] was 14.3%; in assay [2], 9.15%; in assay [3], 7.75%; in assay [4], 21.8%; in assay [5], -46.5%.

As for `CCCCCCCCCCCCCCCCCCCCCCCCCCO`, the growth inhibition in assay [1] is -16.2%; in assay [2] it was -10.4%; in assay [3], -13.8%; in assay [6], -8.85%; in assay [5], -7.25%.

For the compound `CC(=O)OCCc1cccnc1/C=N/O`, the growth inhibition in assay [1] is -12.9%; in assay [2] it was -22.5%; in assay [3] it was -1.4%; in assay [4], -16.4%; in assay [5] it was -5.2%.

For `Cc1cc(Cl)ccc1OCC(=O)NCCO`, the growth inhibition in assay [1] is 33.4%; in assay [2] it was 19.9%; in assay [3], 13.8%; in assay [6], 10.4%; in assay [5], 12%.

Turning to `CCCCC(C(=O)CCC(=O)Nc1ccc(Cl)c(Cl)c1)C(=O)C(C)C` (stereo not given), the growth inhibition in assay [1] was -7%; in assay [2], -18.8%; in assay [3], 19.1%; in assay [4] it was 8.4%; in assay [5], -2.4%.

As to `Cc1ccc(NC(=O)Oc2ccc(-c3ccccc3)cc2Br)c(Br)c1`, the growth inhibition in assay [1] is 52.1%; in assay [2], 58%; in assay [3], 54.6%; in assay [4], 51.9%; in assay [5], 53.7%.

Regarding `Nc1nc(N)c2nc(SC34CC5CC(CC(C5)C3)C4)c(N)nc2n1`, the growth inhibition in assay [1] is -1.6%; in assay [2], 2.05%; in assay [3], -7.1%; in assay [4] it was -3.65%; in assay [5], 1.4%.

On to `O=C(Nc1noc(-c2ccccc2)n1)c1ccccc1CNc1noc(-c2ccccc2)n1`, for which the growth inhibition in assay [1] is -7.75%; in assay [2], -4.85%; in assay [3], 0.8%; in assay [4], -6.7%; in assay [5] it was 0%.

Take `O=C1C(NCCc2cc(Br)c(O)c(Br)c2)=CC(=O)c2ncccc21`: the growth inhibition in assay [1] is 31.9%; in assay [2], 37%; in assay [3] it was 33.9%; in assay [4] it was 34%; in assay [5], 28.4%.

Regarding `Cc1ccc2nc(NC(=O)C(=O)C(C#N)c3nc4ccccc4s3)sc2c1` (stereo not given), the growth inhibition in assay [1] was 11.2%; in assay [2], 1.75%; in assay [3] it was 19.7%; in assay [4] it was 18.5%; in assay [5] it was 19.2%.

`COc1ccccc1OC(=O)c1ccc(Cl)cc1`: the growth inhibition in assay [1] was 2.2%; in assay [2], -17.6%; in assay [3] it was 18.7%; in assay [4], 1.35%; in assay [5], 0.75%.

With `CC(=O)[C@@]1(O)CC[C@H]2[C@@H]3CC=C4C[C@@H](Cl)CC[C@]4(C)[C@H]3CC[C@@]21C`, the growth inhibition in assay [1] was -16.9%; in assay [2], 4.85%; in assay [3] it was 13.8%; in assay [4], 8.5%; in assay [5], 7.1%.

`CN(Cc1ccccc1)C(=O)Nc1ccc(Cl)c(Cl)c1`: the growth inhibition is 95.8% (active) in assay [1]; 99% (active) in assay [2]; 99% (active) in assay [3]; 97.7% (active) in assay [4]; 98.5% (active) in assay [5].

On to `COc1ccc(C(=O)O)c(Cc2ccc3ccccc3c2)c1`, for which the growth inhibition is 0.4% in assay [1]; -4.7% in assay [2]; 4.3% in assay [3]; -5.95% in assay [4]; 36% in assay [5].

Take `CN(C)S(=O)(=O)c1ccccc1C(O)(c1ccccc1)c1ccccc1` (tested in a mixture with another compound): the growth inhibition in assay [1] is 35.1%; in assay [2] it was 8.7%; in assay [3] it was -7.75%; in assay [4], 15.2%; in assay [5], 32.4%.

Turning to `Cn1c(O)c(N=NC(=O)Cc2c[nH]c3ccccc23)c2ccccc21`, the growth inhibition in assay [1] was -6.95%; in assay [2], -3.75%; in assay [3], 4.8%; in assay [4], -2.2%; in assay [5] it was -19.1%.

These data come from PubChem BioAssay (NCI).
